Among the data in PubChem BioAssay AID504411 (The Scripps Research Institute Molecular Screening Center, 2011) are inhibition values, retold here.

Hit rate of the full screen: of about 340,000 compounds, about 200 (0.059%) were called active. Shown is part of a subset that was picked to be rich in actives. A number with no mark means an inactive call. Rule as the data show it: active = inhibition above about 34%; inactive = the rest.

Sequence of Diacylglycerol lipase-beta (Homo sapiens) (Q8NCG7 whole entry, looked up): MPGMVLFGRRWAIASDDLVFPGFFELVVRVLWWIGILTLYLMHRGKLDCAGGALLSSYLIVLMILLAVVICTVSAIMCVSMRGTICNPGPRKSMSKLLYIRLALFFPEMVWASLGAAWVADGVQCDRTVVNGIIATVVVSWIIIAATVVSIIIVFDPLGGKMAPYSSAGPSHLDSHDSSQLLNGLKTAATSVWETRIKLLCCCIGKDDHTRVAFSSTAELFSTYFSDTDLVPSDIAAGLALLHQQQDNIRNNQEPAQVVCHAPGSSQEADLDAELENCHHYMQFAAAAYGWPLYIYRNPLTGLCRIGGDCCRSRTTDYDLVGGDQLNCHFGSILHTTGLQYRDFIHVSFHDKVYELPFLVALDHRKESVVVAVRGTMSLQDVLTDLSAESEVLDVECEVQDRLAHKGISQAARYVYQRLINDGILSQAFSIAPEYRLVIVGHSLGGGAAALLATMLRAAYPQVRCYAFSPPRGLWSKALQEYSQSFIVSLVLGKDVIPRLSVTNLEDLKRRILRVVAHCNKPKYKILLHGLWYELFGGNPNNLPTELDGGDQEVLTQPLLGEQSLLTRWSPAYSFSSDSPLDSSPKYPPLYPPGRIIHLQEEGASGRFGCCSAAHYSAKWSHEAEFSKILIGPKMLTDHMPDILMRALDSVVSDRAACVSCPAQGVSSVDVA

This test concerns the target Diacylglycerol lipase-beta (Homo sapiens) (UniProt Q8NCG7). The test is described as follows: DAGLB lipase inhibitors, primary screen, biochemical, fluorescence, HTS (AID 504411).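 Also: 0% = enzyme with vehicle and 100% = wells lacking enzyme.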 The following applies: HEK293T DAGLB membrane lysate, EnzChek fluorogenic substrate; at 5.17 µM; hits give high values.
For the compound `COc1cc(/C=C/C(=O)N2CCc3ccccc3C2)cc(OC)c1OC`, the inhibition is -1.38%.

`CC1CCN(S(=O)(=O)c2ccc3ncn(CC(=O)N(C)C4CCCCC4)c(=O)c3c2)CC1`: the inhibition is -3.62%.

As to `CN(C(=O)CSc1nnc(C2CC2)n1C)C1CCCc2ccccc21` (centres undefined), the inhibition was 1.81%.

Take `CCOc1ccc(S(=O)(=O)NCCC(=O)NCC(C)(C)N2CCOCC2)cc1`: the inhibition is 1.14%.

Regarding `COc1cccc(NC(=S)NC(=O)c2c(Cl)c(C)nn2C)c1`, the inhibition is -24.9%.

As to `Cc1ccccc1OCCC(=O)Nc1c(C)n(C)n(-c2ccccc2)c1=O`, the inhibition is -2.86%.

For `CCc1c(C)sc(NC(=O)c2cccs2)c1C(N)=O`, the inhibition is -1.07%.

With `COc1cccc(N(C(=O)CNC(=O)c2ccco2)C(C(=O)NC2CCCCC2)c2cccnc2)c1` (centres undefined), the inhibition was -2.11%.

`Cc1oc2cc(Br)c(O)c(Br)c2c1C(=O)c1ccccc1`: the inhibition is -1.78%.

As to `OC(c1ccccc1)c1nccn1Cc1ccccc1` (centres undefined), the inhibition is 0.02%.

Consider `O=C(NCc1ccc2c(c1)OCO2)C(=O)NCC1OCCN1S(=O)(=O)c1ccc(F)cc1` (centres undefined), for which the inhibition was 1.47%.

For `O=C(O)c1ccc(/C=N/NC(=S)NCc2ccccc2)cc1`, the inhibition was 3.11%.

For `CC(CC(=O)N1CCN(c2ccccc2)CC1)S(=O)(=O)c1ccc2c(c1)NC(=O)CS2` (centres undefined), the inhibition is 1.53%.

For `COc1ccc(C(=O)c2c(C)oc3cc([N+](=O)[O-])c(O)c([N+](=O)[O-])c23)cc1`, the inhibition was 21.1%.

`COc1ccc(C(=O)Cn2nnc(-c3ccc(N4CCOCC4)cc3)n2)cc1OC`: the inhibition is 0.4%.

In the case of `Cc1ccc(-c2cc(C(F)(F)F)n3ncc(C(=O)N4CCCCC4c4cccnc4)c3n2)cc1` (centres undefined), the inhibition is 0.87%.

Turning to `CCC(Oc1ccccc1C)C(=O)Nc1ccc(S(=O)(=O)Nc2cc(C)on2)cc1` (centres undefined), the inhibition is 2.56%.

As for `Cc1ccnc(NC(=O)C2CCN(S(=O)(=O)c3c(C)c(C)cc(C)c3C)CC2)c1`, the inhibition is -5.56%.

Regarding `Cc1cc(F)ccc1S(=O)(=O)Nc1ncnc2scc(-c3ccc(F)cc3)c12`, the inhibition is 11%.

On to `Cc1ccc(S(=O)(=O)N2[C@@H](c3ccc(Br)cc3)C(C(=O)O)=C[C@H]2CC2CCCC2)cc1`, for which the inhibition is 7.5%.

As to `O=C1Cc2cc(S(=O)(=O)Nc3cccc(F)c3)ccc2N1`, the inhibition was 0.82%.

On to `COc1ccc(S(=O)(=O)Nc2ccccc2C(=O)N2CCCC2)cc1C`, for which the inhibition is 0.86%.

With `CC(Sc1nncn1C)C(=O)Nc1cc(C(F)(F)F)ccc1N1CCOCC1` (centres undefined), the inhibition was 0.9%.

For the compound `COc1cccc(NC(=O)CN(C)CC(=O)c2c(N)n(Cc3ccccc3)c(=O)n(C)c2=O)c1`, the inhibition was 0.04%.

For the compound `COc1ccc(CNC(=O)C(=O)N2CCC3(CC2)OCCN3S(=O)(=O)c2ccc(C)cc2)cc1`, the inhibition is -1.66%.

`Cc1ccc(OCCCCN2CCCCC2)c(Br)c1`: the inhibition was 1.62%.

Take `COc1ccc(S(=O)(=O)/N=C2\C=C(NS(=O)(=O)c3ccccc3)C(=O)c3ccccc32)cc1`: the inhibition is 19.7%.

For `COc1ccc(S(=O)(=O)Nc2ccc3cn[nH]c3c2)cc1[N+](=O)[O-]`, the inhibition is -1.73%.

For `CCN(CC(=O)NCc1cccs1)C(=O)c1cccc(S(=O)(=O)Nc2ccccc2OC)c1`, the inhibition is 0.52%.

`COc1ccc(CNC(=O)c2ccc3oc(C(C)C)nc3c2)cc1`: the inhibition was -2.02%.

Regarding `CC(NC(=O)c1ccccc1SCC(=O)N1CCCC1)c1ccccc1` (centres undefined), the inhibition was 0.41%.

As for `COc1ccc(-c2nc(N)sc2C2(O)C(=O)Nc3c(Br)cc(F)cc32)cc1OC` (centres undefined), the inhibition is -0.83%.

For the compound `CCCCOc1ccc(NC(=O)[C@@H]2CCCN2C(=O)C2CCN(S(=O)(=O)c3ccc(C)cc3)CC2)cc1`, the inhibition is -4.14%.

As to `O=C(COC(=O)c1ccc(O)cc1O)NC(=O)c1ccccc1`, the inhibition is 1.38%.

In the case of `O=c1oc(-c2ccccc2NS(=O)(=O)c2ccc(Cl)cc2)nc2ccccc12`, the inhibition was 6.09%.

As to `Cc1ccnc(NC(=O)CCC(=O)N(CC(=O)NCCc2ccccc2)Cc2cccs2)c1`, the inhibition was -0.29%.

`COc1ccc(N(CC(=O)N2CCOCC2)S(=O)(=O)c2ccccc2)cc1Cl`: the inhibition is -0.45%.

Take `O=C(N[C@@H]1C/C=C\C[C@@H](CC(=O)N(CCO)Cc2ccccc2)C(=O)N[C@H](Cc2ccccc2)COC1=O)OCC1c2ccccc2-c2ccccc21`: the inhibition was -1.54%.

Take `CCOC(=O)c1c(NC(=O)CCCN2CCOCC2)sc2c1CC(C)(C)OC2`: the inhibition is -0.04%.

For `C=CCn1nc(-c2ccccc2)c2c(C)onc2c1=O`, the inhibition is -0.48%.

For the compound `O=c1oc2ccc(C#CC3(O)CCCCC3)cc2cc1-n1cc(-c2ccsc2)nn1`, the inhibition is 0.49%.

Turning to `CCN(CC(=O)Nc1ccc(NC(C)=O)cc1)C(=O)CSC(=S)N1CCCC1`, the inhibition was -0.87%.

On to `Cc1oc2cc([N+](=O)[O-])c(O)c([N+](=O)[O-])c2c1C(=O)c1ccc(Br)cc1`, for which the inhibition was 44% (active).

With `Nc1ccccc1-c1nc2ccncc2[nH]1`, the inhibition is 0.67%.

Take `CCOC(=O)C1CSC(CC(=O)Nc2ccc(OCC)cc2)C(=O)N1` (centres undefined): the inhibition was 0.21%.

Consider `CC(=O)c1nn(-c2cccc(Br)c2)cc1C(=O)c1cccc2ccccc12`, for which the inhibition was -10.7%.

Turning to `CCOc1ccc(-n2cnc3c(=O)[nH]c(N)nc32)cc1`, the inhibition is 0.5%.

For the compound `O=C1N(c2ccc(Cl)cc2)C(c2ccc(Cl)cc2)N2CCCN12` (centres undefined), the inhibition was -1.46%.

As to `COCc1ccc(CN2CCC(Oc3ccc(C(=O)NCc4ccccn4)cc3)CC2)o1`, the inhibition is -0.42%.

For the compound `COCc1ccc(C(=O)N2CCc3c([nH]c4ccccc34)C2c2ccccn2)s1` (centres undefined), the inhibition is 2.71%.

`NC(N)=Nc1nc2ccc(Br)cc2c(=O)[nH]1`: the inhibition was -0.46%.

Take `Cc1c(C(=O)NCC(c2ccco2)N2CCCC2)oc2ccc(Cl)cc12` (centres undefined): the inhibition was -3.86%.

As to `CCCNC(=O)CN(Cc1ccccc1F)S(=O)(=O)c1ccc(C)cc1`, the inhibition is 1.71%.

Regarding `Cc1nn(-c2ncccn2)c2c1C(=O)CC(C)(C)C2Br` (centres undefined), the inhibition is -0.78%.

Turning to `CC(NC(=O)c1ccc(S(=O)(=O)Nc2ccccc2)cc1)c1ccc(S(N)(=O)=O)cc1` (centres undefined), the inhibition is 1.2%.

With `COc1ccc(CN2CCN(Cc3cn(C)nc3-c3ccccc3)CC2CCO)c(C)c1C` (centres undefined), the inhibition was -4.22%.

As for `Cc1ccc(N2CC(C(=O)N3CCC4(CC3)CC(=O)c3ccccc3O4)CC2=O)cc1C` (centres undefined), the inhibition is -0.05%.

Consider `CSCCC(=O)N1CCCC(CNC(=O)c2ccccc2Cl)C1` (centres undefined), for which the inhibition is -3.33%.

As for `COC(=O)c1cccc(NS(C)(=O)=O)c1`, the inhibition is -0.97%.

As for `CC(=O)Nc1ccc(NS(=O)(=O)c2cc(C)sc2C)cc1`, the inhibition was 2.41%.

Regarding `COc1ccc(/C=N/OCc2ccccc2C#N)c(OC)c1`, the inhibition is -2.91%.

`O=c1[nH]c(=O)n(Cc2ccco2)c2c1C(C(F)(F)F)(C(F)(F)F)N=C(c1ccco1)N2`: the inhibition is -0.13%.

In the case of `COC(=O)c1ccccc1NS(=O)(=O)c1ccc2[nH]c(=O)[nH]c2c1`, the inhibition was -1.28%.

On to `Cc1ccc2cccc(O)c2[n+]1[O-]`, for which the inhibition is 1.39%.

Take `CC(=O)Nc1ccc(C(=O)Nc2cccc(S(=O)(=O)NC3=NCCC3)c2)cc1`: the inhibition is -2.22%.

Take `COC(=O)C(=Nc1ccccc1)/C(C(=O)C(=O)N(C)c1ccccc1)=C(\O)c1ccc(Cl)cc1`: the inhibition was 4.54%.

With `Cc1ccc(-c2nn(C(C)(C)C)c3ncnc(N)c23)cc1`, the inhibition is -2.33%.

Take `CCOC(=O)c1nn(-c2ccccc2F)c2nc(Nc3ccccc3)cc(=O)n12`: the inhibition was 0.18%.

`C=CCNC(=S)N1CCN(CCN=Cc2c(C)[nH]n(-c3ccc([N+](=O)[O-])cc3)c2=O)CC1`: the inhibition is 1.77%.
